Screening data deposited in PubChem BioAssay by National Center for Advancing Translational Sciences (NCATS).
Rows were chosen to be rich in hits. Some 7.3% of all compounds tested hit in one or more screens of this group.
FLuc counter: inhibits or activates purified firefly luciferase, miR-21 counter-screen; P08659; purified FLuc, Km substrates, luminescence inhibition; Potency, µM (doses to about 57.5 µM), for inactives: at the highest dose activity change, negative = inhibition, most hits filed as inhibitors; 6.9% of 360,000 active;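 further: plate controls were vehicle for no effect and reference inhibitor for full effect; nearly all actives have a fitted effect of over 55% in size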
Target sequence (P08659 whole entry, looked up): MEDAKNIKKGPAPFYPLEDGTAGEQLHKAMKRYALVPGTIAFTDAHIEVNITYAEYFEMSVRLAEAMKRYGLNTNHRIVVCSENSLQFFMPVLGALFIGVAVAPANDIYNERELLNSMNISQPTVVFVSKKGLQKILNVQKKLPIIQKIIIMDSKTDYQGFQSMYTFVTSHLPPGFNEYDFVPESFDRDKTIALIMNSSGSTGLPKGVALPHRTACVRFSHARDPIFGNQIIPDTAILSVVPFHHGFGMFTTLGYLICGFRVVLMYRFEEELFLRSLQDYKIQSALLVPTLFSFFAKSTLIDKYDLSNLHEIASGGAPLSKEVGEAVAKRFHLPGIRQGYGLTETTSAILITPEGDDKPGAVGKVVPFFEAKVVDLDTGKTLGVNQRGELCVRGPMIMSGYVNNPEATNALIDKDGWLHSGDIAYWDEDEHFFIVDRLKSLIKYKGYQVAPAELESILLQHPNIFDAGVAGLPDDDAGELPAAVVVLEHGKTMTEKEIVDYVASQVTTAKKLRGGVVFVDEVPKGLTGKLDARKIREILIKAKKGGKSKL
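Purified P. pyralis luciferase, 10 nM final, with Km-level 10 uM D-luciferin and 10 uM ATP in 50 mM Tris acetate pH 7.5, 10 mM Mg acetate, 0.01% Tween-20, 0.05% BSA; 6-point qHTS titration about 60 µM downward; luminescence read.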
Luc counter: counter-screen: inhibitors of Kinase-Glo firefly luciferase; AID 1379; 0.28% of 200,000 active; Kinase-Glo luciferase, ATP luminescence, 8 min; Q27757; Potency, µM (titrated, usually from 38.3 µM), without a hit: top-dose activity change, negative = inhibition, actives largely listed as inhibitors; further: on the % scale 0 is the no-effect control and ±100 the full control effect; nearly all actives have a fitted effect of over 60% in size
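Inhibition of Kinase-Glo luciferase light generation was assessed at 10 uM ATP in pH 7.2 imidazole buffer, with luminescence measured after eight minutes at ambient temperature.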
NPC1 promoter act: activates the NPC1 promoter; Huh7 NPC1 promoter luciferase reporter, 24 h; 2.4% of 320,000 active; AID 485313; Potency, µM (titrated, usually from 9.22 µM), without a hit: top-dose activation, hits mostly activators; further: % of control where 0% means no effect; nearly all actives have a fitted effect of over 60% in size
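Luminescence read-out of NPC1 promoter-driven luciferase in stably transfected Huh7 cells; compounds delivered in DMSO and left 24 h at 37C, 5% CO2, qHTS titration format.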
Rab9 prom act: activators of Rab9 promoter. Huh7 Rab9 promoter-luciferase reporter, luminescence, 24 h. Potency, µM (doses to about 9.22 µM), for inactives: at the top dose activation, negative = inhibition, actives largely listed as activators. 2.8% of 320,000 active. AID 485297; further: % of control where 0% means no effect; nearly all actives have a fitted effect of over 60% in size
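Steps: seed 1500 Huh7 Rab9-luc cells per well, rest 2 h at 37 °C; add compound in DMSO; incubate 24 h; add luciferase reagent, 10 min ambient; read luminescence.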
SMN2 splice up: enhancers of SMN2 splice variant expression; 2.8% of 210,000 active; Potency, µM (series often up to 46.1 µM), inactives show top-dose activity change, positive = activation, usual class: activators; HEK293 SMN2-luciferase splicing reporter, luminescence, 30-36 h; further: % of control where 0% means no effect; nearly all actives have a fitted effect of over 55% in size
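HEK293 cells carry an SMN2 […]–luciferase reporter in which exon 7 inclusion puts luciferase in frame. Cells were plated 10-12 h before compound addition, then incubated 30-36 h at 37C. ONE-Glo luminescence was read; sodium butyrate at 4.5 mM final served as control.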
The depositor's hits bear a star; ? = inconclusive; . = no result given; [ ] = dose if it differs, or a comment. The call rests on the fitted dose curve; in most records, active means well fitted curve in the direction sought with a large enough effect; inconclusive means small, poorly fitted or top-dose-only effect, or another doubt; inactive means no such curve, though single readings can be large; an effect the other way counts as inactive or inconclusive. Potency means the concentration at half of the fitted maximal effect.

SMILES	FLuc counter	Luc counter	NPC1 promoter act	Rab9 prom act	SMN2 splice up
Cc1ccc(NC(=O)Nc2cccs2)cc1	2.39µM*	-3.4%	2.82µM*	2.24µM*	15.8µM*
Cc1ccc(/C=N\NC(=O)c2csnn2)cc1	3.79µM*	?	3.55µM*	2.51µM*	-2.9%
COc1ccc(C(=O)Nc2ccc3nc(N4CCN(C)CC4)cc(C)c3c2)c(OC)c1	16.9µM*	.	0.1%	-0.3%	.
CCC(NC(=O)CCc1c(C)c2cc3c4c(oc3cc2oc1=O)CCCC4)C(=O)O (stereo unspecified)	15.1µM*	.	-2.2%	6.0%	.
O=C(Nc1ccc(F)cc1F)c1noc2c1CCC2	15.1µM*	-10.0%	?	?	?
C/C=C\C=C/C(=O)Nc1cccc(C2=NOC3(C2)C[C@@H](C(N)=O)N(C(=O)c2ccccc2)C3)c1 (stereo partly specified)	16.9µM*	.	3.0%	21.0%	.
O=C(CCN1C(=O)c2ccccc2S1(=O)=O)Nc1ccc2c(c1)OCCO2	?	-5.0%	22.2%	9.6%	-9.8%
O=C(N/N=C/c1cccc([N+](=O)[O-])c1)c1cccs1	8.49µM*	1.2%	?	?	12.6µM*
Cc1ccc(N=C2NC(=O)CS2)cc1	4.7%[2.3 µM]	-1.8%	1.1%	4.9%	46.5%
Cc1cc(C)c(NC(=O)C2CCN(C(=O)N3CCOc4ccccc43)CC2)c(C)c1	4.3%	.	.	.	.
Cc1ccc(-c2nc(SCC(=O)Nc3cc(S(=O)(=O)N4CCCCC4)ccc3Cl)n[nH]2)cc1	15.1µM*	-2.5%	-5.4%	-7.2%	5.4%[1.84 µM]
Cc1cc(C)nc(NC(=O)c2ccc(C)c([N+](=O)[O-])c2)n1	7.3%	-1.6%	-5.0%	-7.0%	2.3%
Cc1ccc(NC(=O)c2cc3c(s2)CCC3)cc1S(=O)(=O)N1CCOCC1	13.5µM*	-1.8%	4.5%	-3.7%	-36.5%
COc1cc(/C=C/C(=O)c2ccc3c(c2)OCO3)cc(Cl)c1O	8.49µM*	.	-4.3%	1.3%	.
O=C(CSC(=S)N1CCCCC1)N1N=CCC1c1ccccc1 (stereo unspecified)	21.3µM*	-4.1%	25.6%	22.4%	-3.6%
C=CCn1c2ccccc2c(=O)c2cc(C#Cc3cc(OC)cc(OC)c3)ccc21	-8.1%	.	-3.5%	-6.0%	.
Cc1oc2c(C)c3oc(=O)c(CC(=O)N[C@@H](CCCNC(N)=O)C(=O)O)c(C)c3cc2c1C	?	.	-4.2%	-0.2%	.
Cc1nc2ccc(NC(=O)c3ccc4ccccc4n3)cc2s1	6.01µM*	-15.0%	2.82µM*	3.55µM*	35.5µM*
Cc1nn(Cc2c(F)c(F)c(F)c(F)c2F)c(C)c1NC(=O)c1ccc(COc2cc(Cl)ccc2Cl)cc1	?	-0.1%	?	?	?
Cc1ccc(S(=O)(=O)c2nc(-c3cccs3)oc2SC(C)c2ccccc2)cc1 (stereo unspecified)	1.7%	.	.	.	17.0%
CCOC(=O)c1csc(NC(=O)C2=COCCO2)n1	15.1µM*	.	2.51µM*	2.82µM*	.
C=C(C)Cn1c(SCC(=O)c2ccccc2)nc2sc3c(c2c1=O)CCCC3	-1.3%	.	.	.	5.62µM*
COc1ccc(-c2csc(N3C(=N)SCC3=O)n2)cc1	0.426µM*	-6.9%	0.447µM*	0.398µM*	1µM*
CN(CC(=O)Nc1ccccc1Cl)S(=O)(=O)c1ccc(C(=O)N2CCOCC2)s1	-1.8%	.	.	.	.
O=C(Nc1ccccc1F)C(=O)Nc1cccc2ccccc12	?	.	?	2.82µM*	.
SMILES	FLuc counter	Luc counter	NPC1 promoter act	Rab9 prom act	SMN2 splice up
COc1cc2nc3c(c([Si](C)(C)C(C)(C)C)c2cc1OC)Cn1c-3cccc1=O	.	-3.5%	.	.	3.9%
CCOc1ccc(-n2c(SCC(=O)N3CCCc4ccccc43)nc3c([nH]c4ccccc43)c2=O)cc1	3.2%	.	.	.	.
COc1ccccc1CNC(=O)CN1C(=O)COc2ccc(S(=O)(=O)Nc3ccccc3)cc21	-18.2%	.	.	.	.
CCOC(=O)C(=CN=C(N)Nc1nc2ccccc2o1)C(=O)OCC	-2.3%	1.5%	?	?	.
CCOC(=O)C(=O)/C(C#N)=C/Nc1ccccc1	-9.8%	-2.1%	-1.4%	5.9%	2.9%
Cc1nn(-c2ccccc2)c(C)c1/C=N/NC(=O)c1cc(-c2ccc(Br)s2)[nH]n1	?	5.6%	-19.8%	-15.0%	-12.3%
COc1cc(/C=C(\C#N)C(N)=O)cc(CSc2nc3ccccc3s2)c1O	.	-1.8%	.	.	5.1%
CCC(CC)NC(=O)COC(=O)c1ccc(OCc2ccc(C(C)=O)cc2OC)c(OC)c1	-0.8%	1.7%	-6.7%	-13.3%	2.5%
COc1cccc(NC(=O)Nc2cccc(C)n2)c1	5.36µM*	.	2.24µM*	?	.
Cc1cc2c(cc3c(SCc4ccc(Cl)cc4)nnc(C)n32)o1	-17.4%	.	.	.	.
CCC(C)c1ccc(OCc2ccc(C(=O)O)o2)cc1 (stereo unspecified)	3.01µM*	.	?	?	.
COc1ccc(/C=N/NC(=O)c2cc(-c3ccccc3)nc3ccccc23)c(C(=O)O)c1OC	7.57µM*	.	2.5%	3.2%	.
COc1cccc(/C=N/NC(=O)C[n+]2ccccc2)c1O	?	-2.8%	0.8%	-8.0%	18.3%
O=P(O)(O)OC1[C@H](O)[C@H](OP(=O)(O)O)C(OP(=O)(O)O)[C@H](OP(=O)(O)O)[C@H]1O (stereo partly specified)	.	4.4%[39.9 µM]	.	.	.
COc1ccc(NC(=O)c2ccc(-c3ccccc3C(F)(F)F)o2)cc1	19µM*	-1.2%	8.5%	3.5%	-0.7%
COc1cccc(OCCCCn2c(-c3ccc(Cl)cc3)nc3ccccc3c2=O)c1	-5.6%	.	.	.	-0.9%
COc1ccc(N2CCN(c3ncccc3-c3nc(-c4ccccc4C)no3)CC2)cc1	15.1µM*	.	.	.	.
COc1ccc(C=C(c2nc3ccccc3s2)c2nc3ccccc3s2)cc1O	10.7µM*	-2.8%	-0.1%	5.7%	-49.7%
CCn1c(C)nc2cc(C(=O)NNC(=S)Nc3ccccc3Cl)ccc21	16.9µM*	4.1%	?	?	?
COc1ccccc1-c1cc(C(=O)NCc2cccs2)no1	19µM*	-1.6%	13.0%	-4.6%	-2.8%
Cc1ccc([C@@H](O)c2cnc(C)n2Cc2ccccc2)cc1	.	-5.1%[7.66 µM]	.	.	0.2%[9.22 µM]
COc1cccc(/C=C/c2ccccn2)c1O	3.01µM*	.	1.26µM*	2.82µM*	.
CC(C)N1CCc2c(sc(NC(=O)CN3C(=O)c4ccccc4C3=O)c2C(N)=O)C1	0.5%	0.5%	-0.2%	-4.1%	-0.5%
CC(=O)c1cccc(NC(=O)N2CCCc3ccccc32)c1	?	0.0%	9.1%	12.2%	0.0%
O=C(Nc1cccc([N+](=O)[O-])c1)Nc1cccc([N+](=O)[O-])c1	-0.9%	-0.2%	-0.9%	-6.2%	-29.1%
COc1ccc(OC)c(NC(=O)c2ccc(-c3csc(C)n3)cc2)c1	5.36µM*	.	24.6%	25.4%	.
Cc1ccc(-c2nc3ccc(C(=O)O)cc3nc2-c2ccc(C)cc2)cc1	0.7%	-2.7%	0.3%	-4.3%	-10.0%
OC[C@@H](O)[C@@H](O)[C@@H](O)[C@@H](O)c1nc2ccc(Cl)cc2[nH]1	.	-3.2%[7.66 µM]	.	.	-7.9%[9.22 µM]
C/C(=N\NS(=O)(=O)c1ccc([N+](=O)[O-])cc1)c1ccc2c(c1)OCO2	-2.4%	.	-3.2%	5.6%	.
CCC(=O)Nc1cccc(-c2nnc(-c3cccc(NC(=O)CC)c3)o2)c1	?	3.6%	0.7%	-3.2%	-19.1%
